One may read the AC50 as the concentration giving half of the maximal activity seen.

Records with an inconclusive call do not appear. Calls of active or inactive are those of the source. Rule for the calls, unless noted: active = hit-call score of the fitted dose curve at least 0.9, where 1 is the maximum; inconclusive = response in the unintended direction; inactive = score below 0.9.

A short description of assay [1]: ATG_TCF_b_cat_CIS: Attagene CIS-FACTORIAL HepG2 Assay for human T-Cell-Factor with beta-catenin (TCF/b-cat) (AID 2282965; active = hit-call score of the fitted dose curve at least 0.9, where 1 is the maximum; inactive = score below 0.9). The following applies: HepG2 TCF/beta-catenin cis-reporter transcription, actives raise or lower the signal. In outline: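 Endogenous transcription factor activity is captured through cis-promoter reporter constructs transiently introduced into human HepG2 liver cells. Induced reporter mRNA is measured after 24 h and fitted bidirectionally relative to DMSO.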

Assay [2] is described as follows: ATG_TAL_CIS: Attagene CIS-FACTORIAL HepG2 Assay for human TAL Basal Promoter (AID 2282966; active = hit-call score of the fitted dose curve at least 0.9, where 1 is the maximum; inactive = score below 0.9;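 note: background control endpoint measuring basal TAL promoter reporter mRNA not a specific factor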). The settings on record: HepG2 Attagene cis-factorial TAL promoter reporter; actives raise or lower the signal. In outline: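 Fluorescence of labelled reporter cDNA fragments, resolved by capillary electrophoresis, gave the readout. Human HepG2 liver cells carried transiently transfected cis-element reporter units and were treated for 24 hours; activity was fitted bidirectionally against DMSO.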

A short description of assay [3]: ATG_TGFb_CIS: Attagene CIS-FACTORIAL HepG2 Assay for human Transforming Growth Factor (TGF) (AID 2282967; active = hit-call score of the fitted dose curve at least 0.9, where 1 is the maximum; inactive = score below 0.9). The following applies: HepG2 Attagene CIS TGFb reporter, mRNA transcription; actives raise or lower the signal. A digest of the protocol: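 Transcript-level reporter readout: HepG2 transfectants, 24 h exposure, RNA to cDNA, reporter-specific PCR, fluorescent primer extension, capillary sizing against ROX standards. Gain- or loss-of-signal relative to DMSO.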

A short description of assay [4]: ATG_VDRE_CIS: Attagene CIS-FACTORIAL HepG2 Assay for human Vitamin D Receptor Element (VDRE) (AID 2282968; active = hit-call score of the fitted dose curve at least 0.9, where 1 is the maximum; inactive = score below 0.9). The settings on record: HepG2 VDRE cis-reporter transcription, actives raise or lower the signal. In outline: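 Reporter mRNA induction, quantified by capillary electrophoresis of fluorescently labelled RT-PCR products, was read 24 h after dosing HepG2 cells carrying transiently transfected cis-regulated reporter units; gain or loss relative to DMSO.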

Assay [5] addresses Nuclear receptor subfamily 1 group I member 3 (Homo sapiens) (UniProt Q14994). The experiment in a line: ATG_CAR_TRANS: Attagene TRANS-FACTORIAL HepG2 Assay for human Constitutive Androstane Receptor (CAR) (AID 2282969).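 Note: activators raise reporter mRNA above DMSO so AC50 marks induction.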 The settings on record: HepG2 Attagene TRANS-FACTORIAL CAR reporter. In outline: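 Readout is reporter mRNA induction, quantified by fluorescent primer extension and capillary electrophoresis after RT-PCR. Cells were HepG2 transiently carrying chimeric NR-Gal4 constructs with GAL4-UAS reporters, treated for 24 h; activity scored upward from DMSO.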

Assay [6] deals with Estrogen receptor (Homo sapiens) (UniProt P03372). The experiment in a line: ATG_ERa_TRANS: Attagene TRANS-FACTORIAL HepG2 Assay for human Estrogen Receptor alpha (ERa) (AID 2282970). The following applies: HepG2 Attagene TRANS ERa GAL4 reporter, mRNA. In outline: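 Human liver HepG2, transient transfection of multiple GAL4-UAS reporter units; TRANS format (exogenous NR-Gal4 chimera). 24 h dosing. Readout: reporter mRNA, RT-PCR, 6-FAM primer extension, HpaI digest, capillary electrophoresis. Positive direction vs DMSO.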

The target in assay [7] is X-box-binding protein 1 (Homo sapiens) (UniProt P17861). The experiment in a line: ATG_Xbp1_CIS: Attagene CIS-FACTORIAL HepG2 Assay for human X-box Binding Protein 1 (XBP1) (AID 2282972; active = hit-call score of the fitted dose curve at least 0.9, where 1 is the maximum; inactive = score below 0.9). The settings on record: HepG2 XBP1 cis-element reporter, Attagene multiplex; actives raise or lower the signal. A digest of the protocol: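 HepG2 cells transiently transfected with multiple cis-element reporter units report endogenous TF activity; 24 h exposure, then reporter mRNA measured by RT-PCR, 6-FAM labelling, HpaI digestion and capillary electrophoresis. Bidirectional fitting versus DMSO.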

The nature of assay [8]: ATG_M_19_TRANS: Attagene TRANS-FACTORIAL HepG2 Assay for M19 Transcription Factor (Internal Marker) (AID 2282974). The following applies: HepG2 Attagene TRANS-FACTORIAL M19 internal marker reporter. A digest of the protocol: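 Transfected HepG2 (GAL4-UAS MRTUs), 24 h compound, TriZol RNA, DNase-treated RT, reporter PCR, FAM label, HpaI digest, CE fluorescence; gain vs DMSO.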

Assay [9] addresses Estrogen-related receptor gamma (Homo sapiens) (UniProt P62508). The experiment in a line: ATG_ERRg_TRANS: Attagene TRANS-FACTORIAL HepG2 Assay for human Estrogen-Related Receptor gamma (ERRg) (AID 2282977).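 Note: hits increase reporter signal over DMSO so potencies reflect activators.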 The settings on record: HepG2 Attagene TRANS reporter, ERRg transactivation. A digest of the protocol: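 Transfect HepG2 with multiple GAL4-UAS reporter transcription units; dose chemicals 24 h; isolate RNA, reverse-transcribe with oligo(dT), PCR-amplify, label with 6-FAM, digest with HpaI; size fragments by capillary electrophoresis. DMSO serves as negative control.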

Assay [10] addresses Hepatocyte nuclear factor 4-alpha (Homo sapiens) (UniProt P41235). The experiment in a line: ATG_HNF4a_TRANS: Attagene TRANS-FACTORIAL HepG2 Assay for human Hepatocyte Nuclear Factor 4 alpha (HNF4a) (AID 2282982). The settings on record: HepG2 HNF4a transactivation reporter, mRNA readout. A digest of the protocol:
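Readout is fluorescent reporter-transcript fragments resolved by capillary electrophoresis after RT-PCR from HepG2 cells dosed for 24 h. Cells carried transfected GAL4-UAS reporter constructs measuring exogenous NR-GAL4 chimera activity; DMSO served as baseline.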

Assay [11] can be described thus: ATG_M_32_TRANS: Attagene TRANS-FACTORIAL HepG2 Assay for M32 Transcription Factor (Internal Marker) (AID 2282984).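 Note: transcript level of a background control reporter unit measured by RT-PCR and capillary electrophoresis.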 The following applies: HepG2 Attagene TRANS M32 internal marker reporter. A digest of the protocol:
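Measures reporter mRNA induction in human HepG2 liver cells after 24 h chemical treatment. Transcripts from transiently transfected GAL4-UAS reporter units are amplified, fluorescently labelled and sized by capillary electrophoresis; gain of signal relative to DMSO.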

The target in assay [12] is Nuclear receptor subfamily 4 group A member 2 (Homo sapiens) (UniProt P43354). The experiment in a line: ATG_NURR1_TRANS: Attagene TRANS-FACTORIAL HepG2 Assay for human Nuclear Receptor Related Protein 1 (NURR1) (AID 2282985). The settings on record: HepG2 Attagene TRANS reporter, mRNA readout. In outline: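 Transient transfection of HepG2, human liver cells, with multiple GAL4-UAS reporter transcription units. Cells dosed 24 h, RNA isolated, reverse-transcribed, PCR-amplified, FAM-labelled, HpaI-digested, sized by capillary electrophoresis. DMSO served as negative control.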

Assay [13] concerns the target Transcriptional activator Myb (Homo sapiens) (UniProt P10242). The experiment in a line: ATG_Myb_CIS: Attagene CIS-FACTORIAL HepG2 Assay for human Myeloblastosis (Myb) Proto-Oncogene Transcription Factor (AID 2282986; active = hit-call score of the fitted dose curve at least 0.9, where 1 is the maximum; inactive = score below 0.9). The settings on record: HepG2 Attagene CIS-FACTORIAL Myb reporter transcription; actives raise or lower the signal. A digest of the protocol: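 After 24 h of compound dosing, total RNA from transfected HepG2 cells is reverse-transcribed and the reporter sequences amplified, labeled and separated by capillary electrophoresis. Values come from bidirectional fitting against DMSO.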

The nature of assay [14]: ATG_GAL4_TRANS: Attagene TRANS-FACTORIAL HepG2 Assay for GAL4 (Internal Marker) (AID 2282976). The following applies: HepG2 Attagene TRANS GAL4 internal marker reporter. A digest of the protocol:
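First, HepG2 cells were transfected with reporter units under GAL4-UAS control. Next, they were treated with chemical for 24 h. Finally, RNA was reverse-transcribed, PCR-amplified, FAM-labelled and resolved by capillary electrophoresis, with induction scored against DMSO.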

Assay [15] concerns the target Glucocorticoid receptor (Homo sapiens) (UniProt P04150). The experiment in a line: ATG_GR_TRANS: Attagene TRANS-FACTORIAL HepG2 Assay for human Glucocorticoid Receptor (GR) (AID 2282978).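 Note: activators score as hits since higher reporter transcript over DMSO is fitted.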 The following applies: HepG2 Attagene TRANS GR reporter, mRNA transcription. A digest of the protocol: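 After 24 h incubation with test chemical, transfected HepG2 cells were lysed for RNA; reporter cDNA was amplified, FAM-labelled, HpaI-digested and sized on a capillary analyser. Signal gain relative to DMSO was scored.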

Assay [16] addresses Bile acid receptor (Homo sapiens) (UniProt Q96RI1). The experiment in a line: ATG_FXR_TRANS: Attagene TRANS-FACTORIAL HepG2 Assay for Farnesoid X Receptor (FXR) (AID 2282979).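 Note: hits raise reporter mRNA above DMSO so AC50 marks FXR activation.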 The settings on record: HepG2 Attagene TRANS FXR-GAL4 reporter transcription. A digest of the protocol:
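Transient transfection of HepG2 with multiplexed GAL4-UAS reporter units; exogenous FXR-GAL4 chimera. Dose 24 h → TriZol RNA → oligo(dT) RT → PCR, 6-FAM primer extension, HpaI cut → CE. Gain vs DMSO.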

Assay [17] has as its target Oxysterols receptor LXR-beta (Homo sapiens) (UniProt P55055). The experiment in a line: ATG_LXRb_TRANS: Attagene TRANS-FACTORIAL HepG2 Assay for human Liver X Receptor beta (LXRb) (AID 2282981). The settings on record: HepG2 Attagene TRANS GAL4-LXRb reporter, mRNA. A digest of the protocol:
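Transient transfection HepG2 (multiplexed RTUs, GAL4-UAS); NR-Gal4 chimera; 24 h exposure; RNA → RT-PCR → 6-FAM primer extension → HpaI → CE; increase vs DMSO.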

Assay [18] can be described thus: ATG_M_06_TRANS: Attagene TRANS-FACTORIAL HepG2 Assay for M06 Transcription Factor (Internal Marker) (AID 2282983).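 Note: reporter transcript level by RT-PCR then capillary electrophoresis fluorescence.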 The settings on record: HepG2 Attagene TRANS M06 internal marker reporter. In outline: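 Transfect HepG2 with MRTUs → dose compounds 24 h → isolate RNA, oligo(dT) RT → PCR with reporter primers → 6-FAM primer extension → HpaI digest → CE fragment analysis. Positive direction vs DMSO.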

In assay [19] the target is Oxysterols receptor LXR-alpha (Homo sapiens) (UniProt Q13133). The experiment in a line: ATG_LXRa_TRANS: Attagene TRANS-FACTORIAL HepG2 Assay for human Liver X Receptor alpha (LXRa) (AID 2282980). The settings on record: HepG2 Attagene TRANS reporter, LXRa transactivation. A digest of the protocol:
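Transfect HepG2 with GAL4-UAS multiplex reporter constructs (TRANS format, chimeric receptor-GAL4); treat 24 h; extract RNA, reverse-transcribe, PCR-amplify, FAM-label, HpaI-digest; resolve fragments by capillary electrophoresis. Upward response vs DMSO.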

Hepatocyte nuclear factor 4-alpha (Homo sapiens), sequence (P41235 whole entry, looked up, the tested form may be a part): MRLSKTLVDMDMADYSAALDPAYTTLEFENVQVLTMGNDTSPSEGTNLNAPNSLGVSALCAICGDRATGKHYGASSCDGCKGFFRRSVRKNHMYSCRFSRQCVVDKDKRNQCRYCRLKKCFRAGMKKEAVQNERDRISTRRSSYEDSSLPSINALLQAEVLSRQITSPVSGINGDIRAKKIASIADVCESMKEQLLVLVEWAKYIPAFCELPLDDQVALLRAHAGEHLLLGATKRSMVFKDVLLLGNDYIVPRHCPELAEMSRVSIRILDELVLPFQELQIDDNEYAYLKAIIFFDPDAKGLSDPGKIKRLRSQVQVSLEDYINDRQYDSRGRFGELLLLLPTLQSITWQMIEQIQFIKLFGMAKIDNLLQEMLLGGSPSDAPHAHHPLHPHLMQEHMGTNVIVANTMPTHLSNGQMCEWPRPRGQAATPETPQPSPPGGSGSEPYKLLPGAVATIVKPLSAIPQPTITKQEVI
Nuclear receptor subfamily 4 group A member 2 (Homo sapiens), sequence (P43354 whole entry, looked up, the tested form may be a part): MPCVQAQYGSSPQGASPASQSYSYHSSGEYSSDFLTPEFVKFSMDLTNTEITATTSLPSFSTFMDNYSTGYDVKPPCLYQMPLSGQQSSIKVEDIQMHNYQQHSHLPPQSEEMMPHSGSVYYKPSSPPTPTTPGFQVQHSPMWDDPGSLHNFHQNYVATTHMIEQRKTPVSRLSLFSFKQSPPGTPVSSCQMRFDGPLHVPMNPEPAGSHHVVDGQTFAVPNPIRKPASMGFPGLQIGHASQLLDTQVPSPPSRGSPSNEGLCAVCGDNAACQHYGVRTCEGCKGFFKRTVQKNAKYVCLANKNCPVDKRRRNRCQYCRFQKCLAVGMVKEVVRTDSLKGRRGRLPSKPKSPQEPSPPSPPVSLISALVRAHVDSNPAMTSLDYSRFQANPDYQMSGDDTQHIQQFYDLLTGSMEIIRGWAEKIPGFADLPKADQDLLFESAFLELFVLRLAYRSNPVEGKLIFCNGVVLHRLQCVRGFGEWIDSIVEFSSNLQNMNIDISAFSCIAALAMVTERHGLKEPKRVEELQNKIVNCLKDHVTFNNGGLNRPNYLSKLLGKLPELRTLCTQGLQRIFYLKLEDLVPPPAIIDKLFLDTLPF
Estrogen-related receptor gamma (Homo sapiens), sequence (P62508 whole entry, looked up, the tested form may be a part): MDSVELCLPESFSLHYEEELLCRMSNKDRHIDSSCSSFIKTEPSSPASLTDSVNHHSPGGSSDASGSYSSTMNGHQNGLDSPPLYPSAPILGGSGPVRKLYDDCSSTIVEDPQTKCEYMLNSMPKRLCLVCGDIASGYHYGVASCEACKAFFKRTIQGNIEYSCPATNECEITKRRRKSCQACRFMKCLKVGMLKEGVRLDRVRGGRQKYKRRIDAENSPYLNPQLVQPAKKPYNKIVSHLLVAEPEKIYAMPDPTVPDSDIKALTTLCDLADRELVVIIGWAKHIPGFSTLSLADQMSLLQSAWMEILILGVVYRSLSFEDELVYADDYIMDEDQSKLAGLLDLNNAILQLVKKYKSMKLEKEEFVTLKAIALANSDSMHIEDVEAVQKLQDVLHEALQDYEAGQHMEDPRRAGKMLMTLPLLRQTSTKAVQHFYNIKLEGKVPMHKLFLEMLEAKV
Transcriptional activator Myb (Homo sapiens), sequence (P10242 whole entry, looked up): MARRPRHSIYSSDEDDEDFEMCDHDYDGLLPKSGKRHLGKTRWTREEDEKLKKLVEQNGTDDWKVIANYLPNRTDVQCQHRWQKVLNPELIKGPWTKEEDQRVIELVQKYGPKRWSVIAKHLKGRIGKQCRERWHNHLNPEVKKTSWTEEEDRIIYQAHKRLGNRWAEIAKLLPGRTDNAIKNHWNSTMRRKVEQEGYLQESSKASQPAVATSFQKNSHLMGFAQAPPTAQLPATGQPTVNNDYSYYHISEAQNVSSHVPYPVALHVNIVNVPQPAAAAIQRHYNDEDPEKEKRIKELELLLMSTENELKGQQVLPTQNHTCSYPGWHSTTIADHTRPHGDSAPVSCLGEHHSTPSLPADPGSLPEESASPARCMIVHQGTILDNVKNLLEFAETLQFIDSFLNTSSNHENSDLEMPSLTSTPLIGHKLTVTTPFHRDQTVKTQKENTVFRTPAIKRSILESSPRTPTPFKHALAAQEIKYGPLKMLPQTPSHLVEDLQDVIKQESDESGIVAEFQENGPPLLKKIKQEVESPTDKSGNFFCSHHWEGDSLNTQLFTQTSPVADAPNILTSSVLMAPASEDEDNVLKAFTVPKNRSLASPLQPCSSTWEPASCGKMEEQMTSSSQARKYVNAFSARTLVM
X-box-binding protein 1 (Homo sapiens), sequence (P17861 whole entry, looked up): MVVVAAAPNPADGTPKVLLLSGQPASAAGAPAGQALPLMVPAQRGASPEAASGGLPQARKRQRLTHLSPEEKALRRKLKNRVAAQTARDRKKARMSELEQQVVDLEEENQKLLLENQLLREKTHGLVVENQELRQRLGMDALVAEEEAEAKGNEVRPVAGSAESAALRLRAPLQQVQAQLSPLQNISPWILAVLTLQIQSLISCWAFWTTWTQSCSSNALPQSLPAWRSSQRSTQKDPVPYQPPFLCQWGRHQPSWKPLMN
Glucocorticoid receptor (Homo sapiens), sequence (P04150 whole entry, looked up): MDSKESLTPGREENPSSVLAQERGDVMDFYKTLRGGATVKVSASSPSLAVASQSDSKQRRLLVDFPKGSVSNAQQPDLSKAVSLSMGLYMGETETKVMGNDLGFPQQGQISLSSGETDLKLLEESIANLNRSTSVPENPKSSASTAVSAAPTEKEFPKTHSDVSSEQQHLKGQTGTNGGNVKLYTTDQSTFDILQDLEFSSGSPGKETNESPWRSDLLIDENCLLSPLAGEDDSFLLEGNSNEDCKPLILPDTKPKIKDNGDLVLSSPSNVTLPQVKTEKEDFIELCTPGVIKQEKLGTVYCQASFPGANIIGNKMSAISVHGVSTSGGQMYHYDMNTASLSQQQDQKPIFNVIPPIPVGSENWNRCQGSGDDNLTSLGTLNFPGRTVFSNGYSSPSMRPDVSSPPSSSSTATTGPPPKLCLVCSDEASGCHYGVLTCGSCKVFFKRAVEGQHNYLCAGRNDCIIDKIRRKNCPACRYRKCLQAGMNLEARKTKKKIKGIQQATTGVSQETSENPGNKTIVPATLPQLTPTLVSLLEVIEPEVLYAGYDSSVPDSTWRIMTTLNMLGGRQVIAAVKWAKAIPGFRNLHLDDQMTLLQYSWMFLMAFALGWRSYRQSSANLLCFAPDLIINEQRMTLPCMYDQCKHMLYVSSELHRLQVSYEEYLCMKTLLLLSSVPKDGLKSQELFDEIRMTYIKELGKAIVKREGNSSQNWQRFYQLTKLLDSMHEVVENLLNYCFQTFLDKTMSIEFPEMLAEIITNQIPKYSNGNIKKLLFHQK
Nuclear receptor subfamily 1 group I member 3 (Homo sapiens), sequence (Q14994 whole entry, looked up, the tested form may be a part): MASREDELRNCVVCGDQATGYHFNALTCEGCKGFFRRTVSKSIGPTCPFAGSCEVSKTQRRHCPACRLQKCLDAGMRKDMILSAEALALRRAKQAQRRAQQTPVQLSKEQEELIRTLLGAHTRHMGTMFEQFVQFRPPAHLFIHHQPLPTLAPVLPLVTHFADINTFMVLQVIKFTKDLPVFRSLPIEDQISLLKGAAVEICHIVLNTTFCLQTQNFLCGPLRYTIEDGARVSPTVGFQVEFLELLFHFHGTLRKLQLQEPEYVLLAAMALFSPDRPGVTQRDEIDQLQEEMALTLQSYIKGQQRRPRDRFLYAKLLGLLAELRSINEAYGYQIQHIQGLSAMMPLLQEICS
Estrogen receptor (Homo sapiens), sequence (P03372 whole entry, looked up, the tested form may be a part): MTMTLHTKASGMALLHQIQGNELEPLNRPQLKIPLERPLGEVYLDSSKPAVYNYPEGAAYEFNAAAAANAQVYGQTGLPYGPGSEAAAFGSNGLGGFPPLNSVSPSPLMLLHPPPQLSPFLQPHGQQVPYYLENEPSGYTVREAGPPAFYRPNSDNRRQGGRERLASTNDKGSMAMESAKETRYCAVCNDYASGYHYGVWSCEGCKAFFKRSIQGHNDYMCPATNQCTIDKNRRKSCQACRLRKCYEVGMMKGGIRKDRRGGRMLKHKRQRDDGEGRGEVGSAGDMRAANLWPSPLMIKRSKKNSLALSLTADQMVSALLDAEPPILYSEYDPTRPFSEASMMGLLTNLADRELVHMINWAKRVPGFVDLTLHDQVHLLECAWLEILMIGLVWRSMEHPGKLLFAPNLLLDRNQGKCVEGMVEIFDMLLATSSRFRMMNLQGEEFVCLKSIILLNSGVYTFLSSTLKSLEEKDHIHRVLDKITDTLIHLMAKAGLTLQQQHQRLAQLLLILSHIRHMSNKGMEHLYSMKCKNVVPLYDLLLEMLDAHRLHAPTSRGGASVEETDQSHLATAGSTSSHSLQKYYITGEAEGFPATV
Oxysterols receptor LXR-beta (Homo sapiens), sequence (P55055 whole entry, looked up, the tested form may be a part): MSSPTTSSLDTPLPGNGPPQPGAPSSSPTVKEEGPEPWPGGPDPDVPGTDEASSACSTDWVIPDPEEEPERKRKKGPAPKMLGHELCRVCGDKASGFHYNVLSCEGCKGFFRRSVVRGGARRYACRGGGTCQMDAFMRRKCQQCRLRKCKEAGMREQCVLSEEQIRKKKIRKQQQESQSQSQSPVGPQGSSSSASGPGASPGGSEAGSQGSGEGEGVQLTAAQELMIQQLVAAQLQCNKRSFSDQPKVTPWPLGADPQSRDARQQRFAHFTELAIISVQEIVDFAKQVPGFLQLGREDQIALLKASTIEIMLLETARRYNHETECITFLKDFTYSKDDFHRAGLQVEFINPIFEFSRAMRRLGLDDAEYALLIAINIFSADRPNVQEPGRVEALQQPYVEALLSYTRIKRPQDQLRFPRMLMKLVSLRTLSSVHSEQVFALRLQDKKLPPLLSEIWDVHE

On to `CCCCCCC(=O)OCC`, for which the outcome in assay [1], in assay [2], in assay [3], in [4], in assay [5] and in assay [7] was inactive. In addition, the compound was classed as inactive in assay [8], in assay [9], in assay [10], in assay [11], in [12] and in [13]. Also, the AC50 in assay [6] is 17.6 µM (active).
`Cc1cc(NC(=O)C(=O)O)cc(C)c1Oc1ccc(O)c2c1CCC2`: the result in [1], in assay [2], in assay [3], in assay [4], in assay [5] and in assay [6] was inactive. The outcome in assay [7], in assay [14], in [9], in assay [15], in assay [16] and in assay [17] was inactive. In addition, the compound was called inactive in assay [10], in assay [11], in [12] and in assay [13].
As for `Cc1ccc(C(C)C)c(O)c1`, the outcome in assay [1], in [2], in [3], in assay [4], in assay [5] and in [7] was inactive. The call in assay [14], in assay [9], in [15], in assay [17], in assay [10] and in [18] was inactive. The call in assay [12] and in assay [13] was inactive. In addition, in assay [6], the half-maximal activity concentration (AC50) was 46.1 µM (active).
On to `NCC1(Cc2noc(=O)[nH]2)CCCCC1`, for which the outcome in [1], in [2], in assay [3], in [4], in [5] and in [7] was inactive. In addition, the compound was called inactive in assay [14], in [19], in [18], in assay [12] and in assay [13].
For `Cc1ccc(C)c(C)c1`, the outcome in assay [1], in assay [2], in [3], in assay [4], in assay [5] and in assay [6] was inactive. For the same compound, the outcome in assay [7], in assay [8], in assay [15], in [12] and in [13] was inactive.

The record behind these values is PubChem BioAssay (EPA / NIEHS).
